Compounds with a hit are over-represented: about 6.6% of the library has one in this group of screens.
MCF10A rerep: inducers of DNA re-replication in MCF 10A breast cells; Potency, µM (series often up to 46.1 µM), without a hit: at the highest dose activity, positive = re-replication, actives largely listed as activators; MCF 10A DNA re-replication, Hoechst nuclear intensity, 48 h; 350,000 compounds, 2.9% hits; also: % of control where 0% means no effect; nearly all actives have a fitted effect of over 50% in size
KB-3-1 cytotox: kills parental KB-3-1 adenocarcinoma cells; KB-3-1 viability, CellTiter-Glo ATP luminescence, 72 h; Potency, µM (doses to about 46.1 µM), most hits filed as cytotoxic; 400,000 compounds, 1.4% hits; also: % is scaled to controls: 0 for no effect and ±100 for the full control effect; nearly all actives have a fitted effect of over 60% in size
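Parental KB-3-1 adenocarcinoma cells in phenol-red-free DMEM with 10% FBS were pin-treated with compounds at several concentrations, incubated 72 h at 37 °C, and viability read by CellTiter-Glo luminescence; concentration-effect curves were fitted after normalization.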
SW480 rereplic: induces DNA re-replication in SW480 colon adenocarcinoma cells; SW480 DNA re-replication, Hoechst DNA content imaging, 48 h; Potency, µM (highest dose often 46.1 µM), inactives show top-dose re-replication activation, hits mostly activators; 340,000 compounds, 1.8% hits; AID 624297; also: % of control where 0% means no effect; nearly all actives have a fitted effect of over 55% in size
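Per well, 250 cells were exposed to pinned compound for 48 hr. Nuclear DNA was visualised with Hoechst (40 min, 37 C) and total object intensity recorded by fluorescence scanning.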
RGS4 inhibitor: human RGS4 inhibition; P49798; Transcreener GDP fluorescence polarization, RGS4-accelerated GTP hydrolysis; Potency, µM (doses to about 114 µM), for inactives: at the highest dose activity change, negative = inhibition, hits mostly inhibitors; 390,000 compounds, 0.039% hits; AID 504845; also: % is scaled to controls: 0 for no effect and ±100 for the full control effect; nearly all actives have a fitted effect of over 75% in size
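MLSMR compounds (23 nl, pin-transferred) preincubated 10 min at room temperature with a 500nM (2x) first reagent, then RGS4 at 900nM (2x) plus Transcreener GDP mix added; fluorescence polarization (620/688 nm) read before and after 90 min at 30 °C.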
TSG101-PTAP inh: blocks PTAP/TSG101 interaction to inhibit HIV-1 budding; Q99816; Fluorescence polarization, FITC-PTAP peptide / Tsg101 binding; Potency, µM (highest dose often 115 µM), for inactives: at the top dose activity change, negative = inhibition, most hits filed as inhibitors; 340,000 tested, under 10 active; AID 493005; active = well fitted inhibition curve with a large enough effect in the main read-out, with a control signal flat, not every such curve was filed as active; inconclusive = small, poorly fitted or top-dose-only effect, or effect the other way, or a change in a side signal; inactive = no such curve, though single readings can be large or run the other way; also: % of control where 0% means no effect
Target sequence (Q99816 whole entry, looked up): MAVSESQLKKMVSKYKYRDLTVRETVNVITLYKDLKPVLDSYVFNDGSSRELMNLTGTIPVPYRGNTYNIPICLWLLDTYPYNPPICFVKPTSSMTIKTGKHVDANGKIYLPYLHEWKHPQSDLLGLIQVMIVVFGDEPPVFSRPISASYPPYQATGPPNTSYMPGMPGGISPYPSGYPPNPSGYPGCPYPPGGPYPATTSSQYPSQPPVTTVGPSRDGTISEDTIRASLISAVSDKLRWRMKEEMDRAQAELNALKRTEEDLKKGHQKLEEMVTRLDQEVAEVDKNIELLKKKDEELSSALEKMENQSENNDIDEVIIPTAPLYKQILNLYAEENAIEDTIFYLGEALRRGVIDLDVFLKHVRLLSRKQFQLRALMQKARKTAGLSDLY
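FP read-out: FITC-PTAP peptide, 50 nM final, binding Tsg101 binding domain, 10 uM final; 20 min, r.t.; 10 mM HEPES pH 7.5, 0.15 M NaCl, 0.01% Tween 20, 3 mM EDTA, 0.1 mM TCEP.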
KB-V1 cytotox: KB-V1 MDR subline cytotoxicity; KB-V1 MDR cells viability, CellTiter-Glo, 72 h; Potency, µM (series often up to 46.1 µM), hits mostly cytotoxic; 400,000 compounds, 3.4% hits; also: % is scaled to controls: 0 for no effect and ±100 for the full control effect; nearly all actives have a fitted effect of over 60% in size
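Compound-treated KB-V1 multidrug-resistant cells, 72 h, 37 degrees C; viability by CellTiter-Glo. Fitted qHTS curves give the values.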
* hit, by the source's call; ! = a repeat was not active; [ ] = dose if it differs, or a comment. Unless noted, calls follow the shape of the dose curve; as a rule, active = well fitted curve in the direction sought with a large enough effect; inconclusive = small, poorly fitted or top-dose-only effect, or another doubt; inactive = no such curve, though single readings can be large; an effect the other way counts as inactive or inconclusive. Potency is read from the fitted curve at half-maximal effect.

`C[n+]1c(-c2ccccc2)cc(CCCCc2cc(-c3ccccc3)[n+](C)c(-c3ccccc3)c2)cc1-c1ccccc1` gave MCF10A rerep inconclusive, KB-3-1 cytotox inconclusive, SW480 rereplic 3.5%, RGS4 inhibitor -10.2%, TSG101-PTAP inh 0.2% and KB-V1 cytotox inactive.
Cc1ccc(N2C(=O)NC(=O)/C(=C\C=C\c3ccco3)C2=O)cc1C was read as MCF10A rerep 5.8µM*, KB-3-1 cytotox inconclusive, SW480 rereplic inconclusive, RGS4 inhibitor inconclusive, TSG101-PTAP inh 1.6% and KB-V1 cytotox inconclusive.
`Cc1ccc(-n2c(/C=C/c3ccccc3)nc3ccccc3c2=O)cc1Cl` gave KB-3-1 cytotox inactive, RGS4 inhibitor 4.8% and KB-V1 cytotox inactive.
For CCCCCN1C(=O)c2ccccc2[C@@]2(C(=O)OCC)Cc3cc(Cl)ccc3[C@@H]12 the results were KB-3-1 cytotox inconclusive and KB-V1 cytotox inactive.
For COC(=O)Nc1nc2ccccc2[nH]1 the results were MCF10A rerep inconclusive, KB-3-1 cytotox 10.3µM*, SW480 rereplic inconclusive, RGS4 inhibitor -14.2%, TSG101-PTAP inh 0.9% and KB-V1 cytotox 3.66µM*.
Cc1ccc(C[n+]2c(-c3ccc(C)cc3)cc(-c3ccc(C)cc3)cc2-c2ccc(C)cc2)cc1 was read as MCF10A rerep 23.1µM*, KB-3-1 cytotox 5.8µM*, SW480 rereplic inconclusive, RGS4 inhibitor -22.4%, TSG101-PTAP inh -6.6% and KB-V1 cytotox inconclusive.
O=C(O)/C=C/CO was read as RGS4 inhibitor inactive.
CCOC(=O)[C@]12Cc3cc(C)ccc3[C@H]1N(C1CCCCC1)C(=O)c1ccccc12 was read as KB-3-1 cytotox 1.64µM* and KB-V1 cytotox 2.59µM*.
`COc1ccc2[nH]c3c(c2c1)CCN1C(=O)C(CC(=O)NCc2cccc(C(F)(F)F)c2)C[C@H](C(=O)N2CCCCC2)[C@@]31C` (some centres not stated) gave MCF10A rerep inconclusive, KB-3-1 cytotox inactive, SW480 rereplic inconclusive, RGS4 inhibitor 1.6%, TSG101-PTAP inh -6.0% and KB-V1 cytotox inactive.
Screening CCCOC(=O)c1ccc(-[n+]2c(-c3ccccc3)cc(-c3ccccc3)cc2-c2ccccc2)cc1 returned MCF10A rerep inconclusive, KB-3-1 cytotox 16.4µM*, SW480 rereplic 17.4%, RGS4 inhibitor -8.0%, TSG101-PTAP inh -4.5% and KB-V1 cytotox inactive.
Screening CCOC(=O)CCCc1cc[c]([Sb](=[O])([OH])[OH])cc1 returned KB-3-1 cytotox inactive, RGS4 inhibitor -2.9% and KB-V1 cytotox inactive.
For CCOC(=O)[C@]12Cc3cc(OC)ccc3[C@H]1N(C)C(=O)c1cc(OC)ccc12 the results were KB-3-1 cytotox 3.66µM* and KB-V1 cytotox inconclusive.
`NNc1ccccc1` gave MCF10A rerep 0.5% and SW480 rereplic 0.0%.
`Cc1ccc2c(c1)C1CN(C)CCC1N2C(=O)c1cccnc1Cl` (configuration not stated) gave MCF10A rerep -3.4%, KB-3-1 cytotox inactive, SW480 rereplic -4.5%, RGS4 inhibitor 13.8%, TSG101-PTAP inh 5.5% and KB-V1 cytotox inactive.
Screening CCOC(=O)C1(CCOc2ccccc2)CCN(C2Cc3ccccc3C2)CC1 returned MCF10A rerep 9.2µM*, KB-3-1 cytotox inconclusive, SW480 rereplic 17.7%, RGS4 inhibitor 9.6%, TSG101-PTAP inh 0.4% and KB-V1 cytotox inconclusive.
Screening CN1C2CCC1CC(OC(=O)c1cc(Cl)cc(Cl)c1)C2 (configuration not stated) returned MCF10A rerep inconclusive, KB-3-1 cytotox inconclusive, SW480 rereplic inconclusive, RGS4 inhibitor 29.9µM*!, TSG101-PTAP inh -3.7% and KB-V1 cytotox inactive.

Screening data from PubChem BioAssay.
